Assay results as given in the supplement of paper PMC9177965.

These compounds were tested on HT29 sg-Ctrl (RNF43 wildtype) (assay: cell viability activity relative to DMSO (negative = inhibition); higher = more viable cells (less growth inhibition)). Details: 5 µM; 96 h.
Protocol: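 Broad Repurposing Library primary screen at a single dose of 5 uM. HT29 sg-Ctrl and HT29 RNF43 G659fs CRISPR-edited isogenic cells were seeded at 2500 cells/well in 384-well plates in duplicate and treated for 96 h. Viability was read by CellTiter-Glo and reported as % activity relative to DMSO, with MG132 as the positive control (negative = growth inhibition).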

| SMILES | cell viability activity [%] |
| --- | --- |
| CCN(c1cc(C#CCN2CCOCC2)cc(C(=O)NCc2c(C)cc(C)[nH]c2=O)c1C)[C@H]1CC[C@H](N(C)CCOC)CC1 | -35.6 |
| O=C1C(Cl)=C(NCCN2CCOCC2)C(=O)c2ncccc21 | -94.7 |
| C[C@@H]1CC[C@@]2(NC1)O[C@H]1C[C@H]3[C@@H]4CC=C5C[C@@H](O[C@@H]6O[C@H](CO)[C@@H](O[C@@H]7O[C@@H](C)[C@H](O)[C@@H](O)[C@H]7O)[C@H](O)[C@H]6O[C@@H]6O[C@@H](C)[C@H](O)[C@@H](O)[C@H]6O)CC[C@]5(C)[C@H]4CC[C@]3(C)[C@H]1[C@@H]2C | -86.6 |
| CNCc1ccc(-c2cc(-c3nc(-c4ccc(S(=O)(=O)C(C)C)cc4)cnc3N)on2)cc1 | -74.5 |
| COc1c(C)cnc(Cn2cc(C#CCC(C)(C)O)c3c(Cl)nc(N)nc32)c1C | -88.4 |
| Nc1nccc2c1ncn2[C@@H]1C=C(CO)[C@@H](O)[C@H]1O | -40.1 |
| Cc1cccc(-c2[nH]c(C(C)(C)C)nc2-c2ccc3c(c2)OCO3)n1 | -50.7 |
| C[C@H]1O[C@@H](O[C@H]2[C@@H](O)C[C@H](O[C@H]3[C@@H](O)C[C@H](O[C@H]4CC[C@@]5(C)[C@H](CC[C@@H]6[C@@H]5CC[C@]5(C)[C@@H](C7=CC(=O)OC7)CC[C@]65O)C4)O[C@@H]3C)O[C@@H]2C)C[C@H](O)[C@@H]1O | -93.4 |
| Nc1nc(Cl)nc2c1ncn2[C@@H]1O[C@H](CO)[C@@H](O)[C@@H]1F | -63.4 |
| CN[C@H](C(=O)N[C@H](C(=O)N(C)[C@H](/C=C(\C)C(=O)O)C(C)C)C(C)(C)C)C(C)(C)c1ccccc1 | -33.2 |
| Cc1ccc(C(=O)Nc2ccc(CN3CCN(C)CC3)c(C(F)(F)F)c2)cc1C#Cc1cnc2[nH]ncc2c1 | -94 |
| Cn1c(=O)n(-c2ccc(C(C)(C)C#N)cc2)c2c3cc(-c4cnc5ccccc5c4)ccc3ncc21 | -44.1 |
| C/C(=N\NC(=S)N1CCC1)c1ccccn1 | -88.9 |
| Cc1ccccc1N(C)C(=O)c1ccc([S+]([O-])c2nccs2)c([N+](=O)[O-])c1 (configuration not stated) | -22.7 |
| O=C(/C=C/c1ccc2ccccc2n1)c1ccncc1 | -54 |
| CCn1cc(-c2ccnc3[nH]c(-c4cccc(CN(C)C)c4)cc23)c(-c2ccc(NC(=O)N(C)C)cc2)n1 | -63.8 |
| O=C(/C=C\n1cnc(-c2cc(C(F)(F)F)cc(C(F)(F)F)c2)n1)N1CC(F)(F)C1 | -68 |
| CN(C)/N=N/c1[nH]cnc1C(N)=O | -26.5 |
| CN1CCN(S(=O)(=O)c2ccc(-c3cnc(N)c(C(=O)Nc4cccnc4)n3)cc2)CC1 | -40.9 |

| SMILES | cell viability activity [%] |
| --- | --- |
| CC(C)(C)c1ccc(C(=O)CCCN2CCC(OC(c3ccccc3)c3ccccc3)CC2)cc1 | -92.1 |
| CNC(=O)c1cccc(-c2ccc3c(N4CCOC[C@@H]4C)nc(N4CCOC[C@@H]4C)nc3n2)c1 | -42.8 |
| Cc1cnc(Nc2ccc(F)cc2Cl)nc1-c1c[nH]c(C(=O)N[C@H](CO)c2cccc(Cl)c2)c1 | -76 |
| Cc1noc2c1-c1ccccc1C(c1ccc(Cl)cc1)=N[C@H]2CC(N)=O | -57.7 |
| CN(C)c1ccc(C(=C2C=CC(=[N+](C)C)C=C2)c2ccc(N(C)C)cc2)cc1 | -89.3 |
| O=C(O)c1ccc[n+]([O-])c1 | -67.1 |
| CN(C)C/C=C/C(=O)Nc1cc2c(Nc3ccc(F)c(Cl)c3)ncnc2cc1O[C@H]1CCOC1 | -19.3 |
| CN(C)CCOc1ccc(/C(=C(/CCCl)c2ccccc2)c2ccccc2)cc1 | -82.8 |
| CCCCCCCCNC(C)C(O)c1ccc(SC(C)C)cc1 (configuration not stated) | -12.2 |
| COC(=O)Nc1ccc(-c2nc(N3CCOCC3)c3cnn(C4CCN(Cc5cccnc5)CC4)c3n2)cc1 | -48.1 |
| CCc1c2c(nc3ccc(O)cc13)-c1cc3c(c(=O)n1C2)COC(=O)[C@]3(O)CC | -63.3 |
| Cn1cnc2c(F)c(Nc3ccc(Br)cc3F)c(C(=O)NOCCO)cc21 | -82.9 |
| Nc1ccc2cc3ccc(N)cc3nc2c1 | -47.4 |
| CC(C)N(C[C@H]1O[C@@H](n2cnc3c(N)ncnc32)[C@H](O)[C@@H]1O)[C@H]1C[C@@H](CCc2nc3cc(C(C)(C)C)ccc3[nH]2)C1 | -26.5 |
| CCN1CCN(c2ccc(C(C)(C)NC(=O)c3cc4[nH]c5ccccc5c(=O)c4cc3F)cn2)CC1 | -42.7 |
| CCN1CCC[C@H]1CNC(=O)c1c(OC)ccc(Br)c1OC | -38.6 |
| Nc1nc2[nH]cnc2c(=S)[nH]1 | -73.9 |
| CN1CCN(CCCN2c3ccccc3Sc3ccc(C(F)(F)F)cc32)CC1 | -18.8 |
